Experimental findings from ChEMBL document CHEMBL3988442, “University of Dundee, Small-Polar-MMV Screening Library” (2021) are described below.

Screen size: about 48,000 compounds; about 13,000 (27%) showed an effect of 50% or more. The list shows a part of the results.

This assay concerns Wolbachia pipientis. Description: Anti-Wolbachia Cell-Based Screen. It is filed as functional. On the set-up: scale not given: in the data most compounds retested in dose-response had high values. The settings on record: 5 µM.
On to `Cn1c(SCc2noc(C(C)(C)C)n2)nnc1C1CCS(=O)(=O)C1` (stereo unspecified), for which the “Percent Effect” value is reported as 11.73%.

In the case of `CN(C)CCOCC1CN(C(=O)c2cccn2C)Cc2ccnn2C1.O=C(O)C(F)(F)F.O=C(O)C(F)(F)F` (stereo unspecified), the “Percent Effect” value was -5.365%.

With `Cc1cccc(C(C)CNS(=O)(=O)CCCC#N)c1` (stereo unspecified), the “Percent Effect” value is given as 5.748%.

Take `COCCN1C[C@H]2CN(C(=O)NCc3ccccc3)CCN2C1=O`: the “Percent Effect” value is 8.785%.

Take `Cc1ccc(-n2ccnc2)c(C(=O)NCCCN(C)C)c1`: the “Percent Effect” value was -3.641%.

For `CCOC1CC2(CCN(Cc3cccn3C)CC2)C1.O=C(O)C(F)(F)F`, the “Percent Effect” value is 0.1287%.

Consider `O=C(O)C(F)(F)F.O=C(O)C(F)(F)F.O=C1[C@@H]2CCN(C3CCOCC3)C[C@@H]2OCCN1Cc1cccnc1`, for which the “Percent Effect” value amounted to 1.497%.

For `CCCc1nc(CN(C)CCOc2ccccc2)cs1`, the “Percent Effect” value came to -8.28%.

`CC(=O)Nc1nc(CN2CCCC2Cn2cc(C)cn2)cs1` (stereo unspecified): the “Percent Effect” value is recorded as -0.668%.

For `Cc1csc2c(C3CCCN(C(=O)CCCn4cncn4)C3)nc(C)n12` (stereo unspecified), the “Percent Effect” value is listed as 105.3%.

Consider `Cc1cccc(CN2CCOC(C)(C(=O)N3CCOCC3)C2)n1` (stereo unspecified), for which the “Percent Effect” value is 111.3%.

Turning to `CN(C(=O)c1ccc(Cl)c(S(C)(=O)=O)c1)c1ccccc1`, the “Percent Effect” value is reported as -9.214%.

Turning to `CC(NC(=O)NCc1cccnc1N1CCCCC1)c1nccs1` (stereo unspecified), the “Percent Effect” value is given as -5.623%.

Consider `CN1CC[C@H](c2nnc(Cc3c[nH]c4ccccc34)o2)C1`, for which the “Percent Effect” value was -2.7%.

Consider `Cc1nnsc1C(=O)N(C)Cc1nc(-c2ccccn2)no1`, for which the “Percent Effect” value worked out at -8.145%.

For `COc1ncc(CN2CCOC(C)(C(=O)N3CCOCC3)C2)cn1` (stereo unspecified), the “Percent Effect” value was 124.6%.

`CCc1nc2c(c(N(C)Cc3nncn3CCOC)n1)CCNCC2`: the “Percent Effect” value was 0.734%.

With `Cc1ccsc1CNC(=O)Cc1c(C)nc2c(c1C)c(=O)[nH]n2C`, the “Percent Effect” value is -0.5496%.

As to `c1ccc(CCCN2CC[C@H](c3nnc(-c4ccccc4)o3)C2)cc1`, the “Percent Effect” value is recorded as -1.621%.

Turning to `Cc1cc(Br)c(O)c(-c2nc(N3CCOCC3)sc2C)c1`, the “Percent Effect” value was 133.3%.

In the case of `COCCN1CC(O)CN(C(=O)c2cccc(C(F)(F)F)c2)CC1=O` (stereo unspecified), the “Percent Effect” value came to 96.14%.

Turning to `COc1ccc2c(C)c(C(=O)NC3CCN(S(C)(=O)=O)CC3)oc2c1`, the “Percent Effect” value came out at 1.038%.

Turning to `CC(C)CC(NC(=O)c1cc(-c2cccn2C)n[nH]1)c1ncnn1C` (stereo unspecified), the “Percent Effect” value was 13.42%.

With `CN(Cc1ccco1)C1CCC12CCN(C(=O)N1CCCC1)CC2.O=C(O)C(F)(F)F` (stereo unspecified), the “Percent Effect” value is on record as -11.51%.

`CC(=O)N1CCC(c2ccnc(Nc3cc(C(F)(F)F)ccn3)n2)C1` (stereo unspecified): the “Percent Effect” value was determined as 158.6%.

For `COc1ccc(CCC(=O)N(C)CCN2CCOCC2)cc1OC`, the “Percent Effect” value is recorded as 6.913%.

Consider `Cn1cnc(CN2Cc3nccn3CC2c2ccccc2)c1` (stereo unspecified), for which the “Percent Effect” value turned out to be 137.8%.

`O=C(c1cccn2ccnc12)N1CCCN(c2cccnn2)CC1`: the “Percent Effect” value turned out to be -3.729%.

On to `Cc1cc(C(=O)N2CCN(C(=O)CC(C)C)[C@@H]3CS(=O)(=O)C[C@@H]32)no1`, for which the “Percent Effect” value is -7.208%.

On to `COc1cccc(OC2CN(C(=O)CCn3cnnn3)C2)c1`, for which the “Percent Effect” value was -0.2846%.

Take `CS(=O)(=O)NC1CCN(C(=O)c2ccc(F)cc2)CC1`: the “Percent Effect” value amounted to 22.77%.

`CC(O)C1CCN(C(=O)CCOc2ccccc2F)CC1` (stereo unspecified): the “Percent Effect” value is recorded as 86.99%.

On to `CC1COCCN1Cc1nc(Cc2ccccc2)no1` (stereo unspecified), for which the “Percent Effect” value is reported as 106.6%.

With `N#Cc1ccnc(N2CCC(NCCN3CCCC3)CC2)c1`, the “Percent Effect” value is on record as 4.204%.

Turning to `Cc1cc(Nc2cnccn2)cc(C2CCCNC2)n1` (stereo unspecified), the “Percent Effect” value is on record as 90.08%.

Consider `COc1ccc2c(C)nc(N3CCN([C@H]4CCCC[C@@H]4O)CC3)nc2c1`, for which the “Percent Effect” value was -5.01%.

With `Cl.Cn1cc(CN(Cc2ccccc2)Cc2ccccn2)cn1`, the “Percent Effect” value is listed as 101.3%.

Regarding `Cc1noc(C)c1CN(C)Cc1cnc(N2CCOCC2)nc1`, the “Percent Effect” value was found to be -2.338%.

For the compound `COC(=O)c1ccc(CNC2CC(=O)N(Cc3cccc(F)c3)C2)cc1` (stereo unspecified), the “Percent Effect” value is reported as 2.767%.

Take `O=C(C1CCOCC1)N1CC[C@@](O)(c2ccccc2)[C@H]2CCCC[C@@H]21`: the “Percent Effect” value is on record as 1.669%.

On to `CN(C)CCn1c(=O)oc2ccc(NC(=O)c3cc(Cl)c[nH]3)cc21`, for which the “Percent Effect” value is -2.174%.

For `Cn1nnc2c1CCN(S(C)(=O)=O)C2COCC1CC1` (stereo unspecified), the “Percent Effect” value is recorded as -21.64%.

Take `O=C(NC1CCC1)[C@@H]1C[C@@H]2CCN(CCc3ccccc3)C[C@H]2O1.O=C(O)C(F)(F)F`: the “Percent Effect” value stood at 2.186%.

`CNC(=O)NCC1CCC2(CCN(C(=O)c3cccnc3)CC2)CO1.O=C(O)C(F)(F)F` (stereo unspecified): the “Percent Effect” value is given as 102.7%.

On to `O=C(CCOc1ccccc1)N1CCC(Nc2cccnn2)CC1`, for which the “Percent Effect” value is -3.199%.

Regarding `CC(C)C(=O)N1CCN(CCOc2cccc(C#N)c2)CC1`, the “Percent Effect” value was 22.03%.

Turning to `CCN(Cc1cccc2c1OCO2)C(=O)Nc1cn[nH]c1`, the “Percent Effect” value stood at 109.5%.

Regarding `CCOC(=O)N1[C@@H](c2ccco2)[C@@H](C(=O)NC)C[C@]12CCCCNC2=O`, the “Percent Effect” value amounted to 102%.

Consider `Cc1ccsc1C(=O)Nc1cnn(CC(=O)NC2CCCC2)c1`, for which the “Percent Effect” value was determined as 2.464%.

`CCn1cc(CN(C)S(=O)(=O)c2cnn(CC)c2C)c(C)n1`: the “Percent Effect” value is on record as -1.191%.

For `CN(Cc1cncnc1)[C@H]1CN(C(=O)c2ccco2)[C@@H]2CCCO[C@@H]21`, the “Percent Effect” value came to 83.44%.

As to `O=C(C(CNCc1ccsc1)c1ccccc1)N1CCOCC1` (stereo unspecified), the “Percent Effect” value was 2.12%.

In the case of `O=C(NCC(O)c1cccc(F)c1)C1CCN(C(=O)C2CCC2)CC1` (stereo unspecified), the “Percent Effect” value was determined as -0.7968%.

`O=C(Cc1ccc(-n2cnnn2)cc1)Nc1nncs1`: the “Percent Effect” value was determined as -7.49%.

Consider `CCCN1CCCN(c2ncccc2C(=O)N2CCCCC2)CC1`, for which the “Percent Effect” value is 6.513%.

For the compound `Cc1ncsc1CCN(C)Cc1cc2n(n1)CCN(Cc1ccco1)C2`, the “Percent Effect” value is 0.12%.
